Outcome data for 1 compound are collected here from PubChem BioAssay AID651923 (Vanderbilt Specialized Chemistry Center, 2012).

Activity calls are given as the source filed them. How the calls were made is not given here.

The assay addresses Muscarinic acetylcholine receptor M1 (Homo sapiens) (UniProt P11229). The assay is described as follows: ACh response enhancement at human M1 – CHO cells, selectivity assay for M5 PAM project (AID 651923).

Sequence of Muscarinic acetylcholine receptor M1 (Homo sapiens) (P11229 whole entry, looked up): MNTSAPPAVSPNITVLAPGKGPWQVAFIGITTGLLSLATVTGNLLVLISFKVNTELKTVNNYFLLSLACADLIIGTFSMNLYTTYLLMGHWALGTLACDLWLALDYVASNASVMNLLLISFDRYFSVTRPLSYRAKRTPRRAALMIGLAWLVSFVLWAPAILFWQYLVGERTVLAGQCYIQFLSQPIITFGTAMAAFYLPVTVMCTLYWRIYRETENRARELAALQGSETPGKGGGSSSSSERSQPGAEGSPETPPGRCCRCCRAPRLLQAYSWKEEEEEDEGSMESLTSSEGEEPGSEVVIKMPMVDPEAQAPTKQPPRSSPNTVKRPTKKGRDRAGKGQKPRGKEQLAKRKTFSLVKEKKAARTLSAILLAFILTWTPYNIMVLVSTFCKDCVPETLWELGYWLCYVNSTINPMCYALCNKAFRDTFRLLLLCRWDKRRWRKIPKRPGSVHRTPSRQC

On to `O=C1C(=O)N(CCOc2ccccc2)c2ccc(OC(F)(F)F)cc21`, for which the result was inactive.
